According to PubChem BioAssay (Tox21):
Inconclusive results are not listed. Active and inactive are the calls of the source. Unless noted, calls follow the shape of the full dose curve.

Columns and labels:
[1] = Nuclear factor erythroid 2-related factor 2/antioxidant responsive element (Nrf2/ARE) small molecule agonists: luciferase reporter gene qHTS assay in human keratinocytes (AID 1919969); also: nearly all actives have a fitted effect of over 35% in size
[2] = target: Gonadotropin-releasing hormone receptor (Homo sapiens) (UniProt P30968); test: Human gonadotropin-releasing hormone receptor (GnRHR) small molecule agonists, calcium flux assay in GnRHR-HEK293 cells (AID 1920063); also: nearly all actives have a fitted effect of over 35% in size
Gonadotropin-releasing hormone receptor (Homo sapiens), sequence (P30968 whole entry, looked up): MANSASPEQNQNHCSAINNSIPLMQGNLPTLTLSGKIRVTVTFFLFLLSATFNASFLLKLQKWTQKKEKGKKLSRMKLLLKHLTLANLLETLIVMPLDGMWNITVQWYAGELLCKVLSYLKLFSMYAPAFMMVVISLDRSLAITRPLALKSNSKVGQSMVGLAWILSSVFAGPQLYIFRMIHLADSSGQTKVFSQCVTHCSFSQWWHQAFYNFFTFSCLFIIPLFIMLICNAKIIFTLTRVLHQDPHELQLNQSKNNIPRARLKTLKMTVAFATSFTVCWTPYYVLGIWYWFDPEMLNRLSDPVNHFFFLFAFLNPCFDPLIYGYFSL
Method in brief: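 Tox21-format agonist screen using human GnRHR-expressing HEK293 cells and a fluorescent calcium dye; kinetic 3-min fluorescence reading after compound addition, 15-point concentration series run in triplicate.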

[3] = target: KiSS-1 receptor (Homo sapiens) (UniProt Q969F8); test: Human kisspeptin (KISS1R) small molecule agonists, calcium flux assay in KISS1R-HEK293 cells (AID 1920064; active = well fitted activation curve with a large enough effect in the repeat runs)
KiSS-1 receptor (Homo sapiens), sequence (Q969F8 whole entry, looked up): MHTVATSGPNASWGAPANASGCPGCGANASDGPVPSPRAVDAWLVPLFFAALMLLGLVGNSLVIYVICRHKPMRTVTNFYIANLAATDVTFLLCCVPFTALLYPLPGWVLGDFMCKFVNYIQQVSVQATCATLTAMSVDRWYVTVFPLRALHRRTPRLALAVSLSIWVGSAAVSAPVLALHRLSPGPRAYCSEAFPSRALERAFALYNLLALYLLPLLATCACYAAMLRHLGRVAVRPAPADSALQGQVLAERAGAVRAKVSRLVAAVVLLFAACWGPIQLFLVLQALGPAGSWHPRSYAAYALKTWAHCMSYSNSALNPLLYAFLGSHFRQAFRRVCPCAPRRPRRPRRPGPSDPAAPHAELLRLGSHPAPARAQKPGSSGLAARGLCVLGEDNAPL
Method in brief: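 Intracellular calcium mobilization in KISS1R-HEK293 cells was recorded by fluorescence (Ex/Em 480/540) for 3 min following compound addition to cells pre-loaded 1 h with calcium dye.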

[4] = G protein-coupled receptor (GPCR) small molecule agonists, calcium flux assay: HEK293 wild type cell line counter screen (AID 1920065)
Method in brief: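 In this agonist-mode screen, ATP is the positive control and DMSO the vehicle. Cells grow 18 h before a 1 h dye incubation at 37 C; signal is taken at Ex/Em 480/540 over 3 min.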

[5] = p53 small molecule agonists, cell-based qHTS assay with human liver microsomes (AID 1963577);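 also: p53 response element beta-lactamase reporter cells with liver microsomes plus NADPH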
Method in brief: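 With metabolic activation: human liver microsomes (0.5 mg/mL final) plus NADPH (0.5 mg/mL final) added alongside compounds to p53RE-bla cells; 16 h 37 C exposure; beta-lactamase read by LiveBLAzer fluorescence.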

[6] = p53 small molecule agonists, cell-based qHTS assay with human liver microsomes: qHTS cell viability counter screen (AID 1963579); also: nearly all actives have a fitted effect of over 45% in size
Method in brief: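 Metabolic activation used human liver microsomes and NADPH, both 0.5 mg/mL final, over 16 hours at 37 C on p53RE-bla cells (4,000/well). Cytotoxicity measured by CellTiter-Glo luminescence, 30 min at room temperature.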

[7] = p53 small molecule agonists, cell-based qHTS assay with rat liver microsomes: qHTS cell viability counter screen (AID 1963580); also: nearly all actives have a fitted effect of over 45% in size
Method in brief: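 p53RE-bla HCT-116 cells were exposed 16 h at 37 C to compounds with rat liver microsomes (0.5 mg/mL) and NADPH (0.5 mg/mL). Viability was measured in the same wells as ATP content by CellTiter-Glo luminescence.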

[8] = p53 small molecule agonists, cell-based qHTS assay: qHTS cell viability counter screen (AID 1963581); also: nearly all actives have a fitted effect of over 45% in size
Method in brief: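 Compounds are pinned onto HCT-116 p53RE-bla cells and left 16 h at 37 C. Following the reporter FRET read, ATP is quantified by CellTiter-Glo luminescence after 30 min at room temperature.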

[9] = p53 small molecule agonists, cell-based qHTS assay (AID 1963582; active = well fitted activation curve with a large enough effect in the signal ratio in the repeat runs, not every such curve was filed as active; the % refers to the signal ratio)
Method in brief: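 Agonist activity was scored from beta-lactamase FRET fluorescence in p53RE-bla cells treated 16 h at 37 C with compounds in DMSO, substrate incubation being 2 h at room temperature.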

[10] = target: 5-hydroxytryptamine receptor 2A (Homo sapiens) (UniProt P28223); test: 5-hydroxytryptamine receptor 2A (HTR2A) small molecule antagonists, cell-based qHTS assay (AID 1963586); also: nearly all actives have a fitted effect of over 45% in size
5-hydroxytryptamine receptor 2A (Homo sapiens), sequence (P28223 whole entry, looked up): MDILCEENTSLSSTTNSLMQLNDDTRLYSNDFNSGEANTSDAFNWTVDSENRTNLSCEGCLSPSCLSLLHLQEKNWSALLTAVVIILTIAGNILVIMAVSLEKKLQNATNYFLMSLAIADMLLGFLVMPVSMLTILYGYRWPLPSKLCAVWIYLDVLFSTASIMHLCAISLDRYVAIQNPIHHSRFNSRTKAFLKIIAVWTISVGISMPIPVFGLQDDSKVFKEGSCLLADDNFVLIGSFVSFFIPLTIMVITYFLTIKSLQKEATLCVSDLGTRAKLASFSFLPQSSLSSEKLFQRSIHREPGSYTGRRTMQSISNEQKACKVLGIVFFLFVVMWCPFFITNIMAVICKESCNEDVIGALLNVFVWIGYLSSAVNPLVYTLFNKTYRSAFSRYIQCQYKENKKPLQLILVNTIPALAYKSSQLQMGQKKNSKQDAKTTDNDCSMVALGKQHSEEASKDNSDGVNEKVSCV
Method in brief: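 Antagonist-mode intracellular calcium assay: DOI (4 nM) added after 5 min compound pre-incubation at room temperature to dye-loaded HTR2A-CHO cells. Fluorescence followed for 3 min, sampled every second.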

[11] = target: 5-hydroxytryptamine receptor 2A (Homo sapiens) (UniProt P28223); test: 5-hydroxytryptamine receptor 2A (HTR2A) small molecule agonists, cell-based qHTS assay (AID 1963587); also: nearly all actives have a fitted effect of over 30% in size; also: potency is read from the fitted curve at half-maximal effect
Method in brief: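 CHO cells stably expressing human HTR2A, plated 18 h, loaded with calcium dye 1 h at 37 C. Agonist mode: compounds added and intracellular calcium fluorescence recorded kinetically for 2 min at 1 sec intervals.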

[12] = target: Muscarinic acetylcholine receptor M1 (Homo sapiens) (UniProt P11229); test: Cholinergic receptor muscarinic 1 (CHRM1) small molecule antagonists, cell-based qHTS assay (AID 1963588); also: nearly all actives have a fitted effect of over 40% in size
Muscarinic acetylcholine receptor M1 (Homo sapiens), sequence (P11229 whole entry, looked up): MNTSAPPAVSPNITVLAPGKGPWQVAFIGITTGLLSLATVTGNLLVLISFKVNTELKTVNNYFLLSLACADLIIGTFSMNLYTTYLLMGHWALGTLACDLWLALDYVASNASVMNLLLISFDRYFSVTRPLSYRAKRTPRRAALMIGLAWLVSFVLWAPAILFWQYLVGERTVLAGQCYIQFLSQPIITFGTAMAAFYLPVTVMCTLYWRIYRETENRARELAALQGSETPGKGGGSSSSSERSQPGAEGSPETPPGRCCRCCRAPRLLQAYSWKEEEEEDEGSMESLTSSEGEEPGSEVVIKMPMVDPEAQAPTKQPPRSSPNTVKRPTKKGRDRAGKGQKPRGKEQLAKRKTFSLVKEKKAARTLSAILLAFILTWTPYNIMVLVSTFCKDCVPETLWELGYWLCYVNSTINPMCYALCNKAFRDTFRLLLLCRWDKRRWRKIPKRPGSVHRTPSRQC
Method in brief: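 CHRM1-CHO calcium-flux assay, antagonist mode. Cells were seeded 18 h, dye-loaded 1 h at 37 C and given compound for 5 min at RT, then acetylcholine was added at 50nM. FDSS fluorescence was read 3 min; 15 concentrations, three runs.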

[13] = target: Muscarinic acetylcholine receptor M1 (Homo sapiens) (UniProt P11229); test: Cholinergic receptor muscarinic 1 (CHRM1) small molecule agonists, cell-based qHTS assay (AID 1963589); also: nearly all actives have a fitted effect of over 35% in size
Method in brief: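 Stable CHRM1-CHO cells (human receptor) were incubated 18 h, dye-loaded for 1 h at 37 C and exposed to test compounds for agonist activity, with calcium-dependent fluorescence followed kinetically.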

[14] = cAMP Responsive Elements (CRE) small molecule agonists, cell-based qHTS assay (AID 1963590)
Method in brief: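 FRET-based beta-lactamase readout (LiveBLAzer B/G, 2 h RT) quantified CRE activation in HEK 293T CRE-bla cells after 3 h treatment with DMSO-dissolved compounds.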

[15] = target: Beta-2 adrenergic receptor (Homo sapiens) (UniProt P07550); test: Adrenergic beta2 receptor (ADRB2) small molecule antagonists, cell-based qHTS assay (AID 1963592); also: series mostly up to about 92 µM; nearly all actives have a fitted effect of over 50% in size
Beta-2 adrenergic receptor (Homo sapiens), sequence (P07550 whole entry, looked up): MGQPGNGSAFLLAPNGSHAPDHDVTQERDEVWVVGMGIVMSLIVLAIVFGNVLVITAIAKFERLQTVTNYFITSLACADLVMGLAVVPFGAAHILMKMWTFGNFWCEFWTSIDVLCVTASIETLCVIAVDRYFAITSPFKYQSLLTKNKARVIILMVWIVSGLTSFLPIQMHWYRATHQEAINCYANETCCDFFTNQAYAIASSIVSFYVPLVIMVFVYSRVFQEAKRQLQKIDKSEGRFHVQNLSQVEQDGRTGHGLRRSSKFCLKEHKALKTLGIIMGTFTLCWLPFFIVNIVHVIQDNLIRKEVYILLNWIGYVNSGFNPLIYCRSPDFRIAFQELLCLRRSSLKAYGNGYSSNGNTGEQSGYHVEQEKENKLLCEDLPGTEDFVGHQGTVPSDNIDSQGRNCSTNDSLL
Method in brief: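 Cells (CHO, stable ADRB2 overexpression) incubated 18-20hr at 37C; compounds added from DMSO; agonist mix (1nM isoproterenol, 100uM IBMX, 25uM Ro-20-1724) added; 0.5hr RT; d2-cAMP and anti-cAMP-cryptate added; 1hr RT; 665/615 nm read.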

[16] = target: Beta-2 adrenergic receptor (Homo sapiens) (UniProt P07550); test: Adrenergic beta2 receptor (ADRB2) small molecule agonists, cell-based qHTS assay (AID 1963593);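 also: CHO cells stably overexpressing human ADRB2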
Method in brief: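 CHO cells stably over-expressing ADRB2 were plated overnight at 37C, then dosed with compounds plus a stimulation mix containing 100uM IBMX and 25uM Ro-20-1724 for 0.5hr at room temperature. cAMP was measured by HTRF competition, 1hr.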

[17] = target: D(2) dopamine receptor (Homo sapiens) (UniProt P14416); test: Dopamine D2 receptor (DRD2) small molecule agonists, cell-based qHTS assay (AID 1963594); also: nearly all actives have a fitted effect of over 35% in size
D(2) dopamine receptor (Homo sapiens), sequence (P14416 whole entry, looked up): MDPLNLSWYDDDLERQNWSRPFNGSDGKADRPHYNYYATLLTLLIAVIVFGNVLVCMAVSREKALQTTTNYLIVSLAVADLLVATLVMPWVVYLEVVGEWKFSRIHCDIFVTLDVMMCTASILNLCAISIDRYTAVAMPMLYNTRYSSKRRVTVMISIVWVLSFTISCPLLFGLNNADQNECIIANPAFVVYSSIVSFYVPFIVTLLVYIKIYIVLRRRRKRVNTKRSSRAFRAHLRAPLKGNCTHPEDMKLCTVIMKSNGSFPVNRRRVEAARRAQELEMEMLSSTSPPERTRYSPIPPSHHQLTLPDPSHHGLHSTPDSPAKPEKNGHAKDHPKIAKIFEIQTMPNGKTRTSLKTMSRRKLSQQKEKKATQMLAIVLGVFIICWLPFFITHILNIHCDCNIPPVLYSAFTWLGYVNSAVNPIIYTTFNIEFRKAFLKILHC
Method in brief: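 HEK293 cells stably expressing human DRD2, pre-treated with PDE inhibitor Ro20-1724 (0.1 mM final) and compound 10 min at room temperature, then stimulated with NKH477 (200nM […]) for 30 min. cAMP read by HTRF (665/620 nm).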

[18] = target: D(2) dopamine receptor (Homo sapiens) (UniProt P14416); test: Dopamine D2 receptor (DRD2) small molecule antagonists, cell-based qHTS assay (AID 1963595; active = well fitted inhibition curve with a large enough effect in the signal ratio in the repeat runs, with a control signal flat; the % refers to the signal ratio)
Method in brief: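 Readout: HTRF cAMP, cAMP-d2 competing with cellular cAMP for anti-cAMP cryptate, read after 1 h. Cells: DRD2-HEK293. Conditions: 0.1 mM Ro20-1724, 12 nM quinpirole, 200 nM NKH477, 30 min RT.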

[19] = cAMP Responsive Elements (CRE) small molecule antagonists, cell-based qHTS assay (AID 1963591; active = well fitted inhibition curve with a large enough effect in the signal ratio in the repeat runs, not every such curve was filed as active; the % refers to the signal ratio)
Method in brief: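 qHTS in CRE-bla HEK 293T cells: compound in DMSO, then 0.25 uM NKH477 (final), 3 h at 37 °C/5% CO2; beta-lactamase FRET read-out after 2 h substrate incubation.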

[20] = p53 small molecule agonists, cell-based qHTS assay with rat liver microsomes (AID 1963578)
Method in brief: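 Metabolic activation by rat liver microsomes and NADPH, each 0.5 mg/mL final, added right after compounds to p53RE-bla reporter cells (4,000/well, plated 5 h earlier). 16 h at 37 C, then LiveBLAzer substrate for 2 h at room temperature in the dark; fluorescence read-out.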

Measured: Potency

CCC(C(=O)OCCOCCN(CC)CC)c1ccccc1 (configuration not stated)
active: [11] 2.68 µM
not listed: [19] | [20]
inactive: all other assays above

CN(C)/N=N/c1nc[nH]c1C(N)=O
inactive: [1] | [2] | [3] | [4] | [6] | [7] | [8] | [19] | [17] | [18]

Cc1ncc(CSSCc2cnc(C)c(O)c2CO)c(CO)c1O
not listed: [4]
inactive: all other assays above

C(=C\c1ccccc1)/c1ccccc1
not listed: [2] | [12]
inactive: all other assays above

O=c1[nH]cnc2[nH]ncc12
inactive: [1] | [2] | [3] | [4] | [6] | [7] | [8] | [14] | [15] | [17] | [18]

NC(=O)Cc1cccc2ccccc12
not listed: [2] | [16]
inactive: all other assays above

CC1=CCC(C(C)C)=CC1
not listed: [3] | [16]
inactive: all other assays above
